Screening results from PubChem BioAssay.
This is a sample that favours compounds with a hit; in the whole collection about 6.5% have one here.
HepG2 tox = HepG2 cytotoxicity, counter-screen for TGF-b inhibitors; HepG2 CAGA-GFP viability, ATP luminescence, 18 h; Potency, µM (doses to about 46.1 µM), inactives show top-dose activity change, negative = cytotoxicity, hits mostly cytotoxic; hit rate 0.76% among 410,000; further: potency means the concentration at half of the fitted maximal effect
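CellTiter-Glo luminescence gave cytotoxicity after 18 hours at 37 degrees C. The cells were HepG2 CAGA-GFP in 1% FBS DMEM, stimulated with 500 pg/mL TGF-beta after compound addition. %Activity was normalised to no-cell wells (complete cell-killing) and DMSO (no toxicity), and curves were fitted and classified.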
TGFb SMAD3 inh = TGF-b pathway inhibition; HepG2 CAGA-GFP TGF-b/SMAD3 reporter, GFP fluorescence, 18 h; TGF-beta stimulated, 500 pg/mL final; Potency, µM (titrated, usually from 46.1 µM), for the others: top-dose activity, negative = inhibition, hits mostly inhibitors; hit rate 1.2% among 410,000; AID 588855; further: potency means the concentration at half of the fitted maximal effect; on the % scale 0 is the no-effect control and ±100 the full control effect; nearly all actives have a fitted effect of over 65% in size
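HEPG2 CAGA-GFP reporter cells (1000/well, DMEM with 1% FBS) received compounds, then recombinant TGF-beta at 500 pg/mL final for 18 hours at 37 degrees C. Per-cell GFP summed per well was normalised to unstimulated and stimulated DMSO controls before curve fitting.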
Giardia killer = Giardia lamblia killing. Giardia lamblia trophozoite viability. activity change, % at 7.66 µM, hits read low. hit rate 0.15% among 340,000; in the data active means activity change below about -80%; inconclusive means between about -30% and that limit;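 further: parasites exposed to compound for two days anaerobically before the ATP read; on the % scale 0 is the no-effect control and ±100 the full control effect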
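Viability, read as ATP luminescence: trophozoites at 100 cells/well, compound added, 48 hrs anaerobic at 37 deg C, then 15-30 min room-temperature development before reading.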
HT1080-NT tox = kills 2HG-producing HT-1080-NT fibrosarcoma cells | AID 686970 | hit rate 1.6% among 360,000 | Potency, µM (highest dose often 46.1 µM), for inactives: at the highest dose activity, negative = less viability, actives largely listed as cytotoxic | HT-1080-NT fibrosarcoma viability, CellTiter-Glo ATP luminescence, 48 h;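 further: NT is the 2HG producing partner of a matched IDH1 knockdown line; potency means the concentration at half of the fitted maximal effect; 0% = DMSO-treated cells and -100% = media-only wells without cells; nearly all actives have a fitted effect of over 55% in size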
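HT-1080-NT fibrosarcoma cells (2HG-overproducing), 750 cells/well in RPMI with 5% FBS, dosed after 2 h and incubated 48 h at 37C. CellTiter-Glo luminescence normalized to DMSO and no-cell wells; concentration-response curves fitted and classed.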
HT1080 IDH1KD tx = HT-1080 IDH1 knockdown cell toxicity (counter line); HT-1080 IDH1 knockdown viability, ATP luminescence, 48 h; Potency, µM (top dose mostly 46.1 µM), without a hit: top-dose activity, negative = toxicity, usual class: cytotoxic; hit rate 2% among 360,000;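 further: potency means the concentration at half of the fitted maximal effect; 0% = DMSO wells and -100% = cell-free medium wells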
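Luminescent ATP read-out (CellTiter-Glo, 10 min at room temperature) after 48 h compound exposure at 37 °C gave viability of IDH1-knockdown HT-1080 cells. Activity was normalised to DMSO and cell-free wells, then fitted as concentration-response curves.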
IL-1B inflam inh = inhibitors of inflammasome signaling (IL-1 beta secretion); THP-1 LPS/ATP IL-1B secretion, AlphaLISA, 16 h; hits give low values; activity change, % at 57.5 µM; hit rate 4.7% among 360,000; in the data active means activity change below about -50%; inconclusive means mostly about -30% to -49%; further: on the % scale 0 is the no-effect control and ±100 the full control effect
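THP-1 cells pretreated 1 hr with compounds (up to 57.5 uM final), then stimulated with LPS (250 ng/mL final) plus ATP (1.25 mM final); secreted IL-1B measured by AlphaLISA after 16 hr, decreased signal indicating inhibition.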
Active calls of the source: *; i = inactive; ? = inconclusive; · = no result shown; [ ] = remark or other dose. Unless noted, the call rests on the fitted dose curve; in most records, active means well fitted curve in the direction sought with a large enough effect; inconclusive means small, poorly fitted or top-dose-only effect, or another doubt; inactive means no such curve, though single readings can be large; an effect the other way counts as inactive or inconclusive.

SMILES	HepG2 tox	TGFb SMAD3 inh	Giardia killer	HT1080-NT tox	HT1080 IDH1KD tx	IL-1B inflam inh
Cc1cc(-c2ccc(C(C)C)c(S(=O)(=O)N3CCN(c4ccccc4)CC3)c2)on1	-3%	-23%	-12	1.5µM*	1.8µM*	31
COc1ccc(Cl)cc1-c1cc(C(=O)Nc2ccc(C)c(NS(C)(=O)=O)c2)[nH]n1	-73%	?	·	21µM*	23µM*	?
CCCC(O)(c1ccc(Cl)cc1)C(CN1CCOCC1)c1ccccc1 (stereo not drawn)	-71%	13µM*	1	13%	3%	37
Cc1ccc(-n2nnnc2Sc2nc([N+](=O)[O-])nn2C)cc1	-3%	?	-9	?	?	-57*
Cc1ccc([N+](=O)[O-])cc1S(=O)(=O)n1ccnc1C	-7%	0%	18	-8%	-31%	2
Cc1cc2oc(=O)c(CC(=O)NCCCO)c(C)c2c2occ(C(C)(C)C)c12	-27%	-30%	-13	-6%	-2%	-2
COc1ccccc1NC(=O)CSc1nnc(CNC(=O)c2cccs2)o1	-10%	-6%	-15	3%	5%	-77*
COc1cc(C(=O)NCC2CCCO2)ccc1OCc1ccc(Cl)cc1 (stereo not drawn)	-21%	?	5	-5%	-4%	0
OCC1(Cc2ccc(Cl)cc2)CCN(CC2CC=CCC2)CC1 (stereo not drawn)	-39%	-22%	1	-14%	?	-62*
N[C@@]12CCc3nonc3[C@]1(O)CC(c1ccccc1)=[N+]2[O-]	3%	-21%	1	11%	8%	33
Cc1nc(NC(N)=S)sc1C(=O)Nc1ccccc1	11µM*	3%	-13	-8%	?	18
CC(C)NC(=O)C1(C)CN(S(C)(=O)=O)CC(=O)N1CCc1ccc(O)cc1 (stereo not drawn)	·	·	·	27%	22%	21
CN(C)CCCN=c1cc(-c2ccccc2)oc2ccc(Cl)cc12	-49%	?	-86*	0%	-11%	-50*
CC(C)CN1CCC(=O)NC1=S	-6%	0%	1	-1%	-4%	-2
CCCCOC(=O)c1ccc(N/C(=N\S(=O)(=O)c2ccccc2)c2ccccc2)cc1	-2%	?	8	?	?	-54*
CC(=O)c1cccc(-c2ccnc3c2CC(C(=O)Nc2cccc(NS(C)(=O)=O)c2)O3)c1 (stereo not drawn)	-72%	3%	·	?	18µM*	-10
COc1ccc(-c2nc(C#N)c(NC(C)C)o2)cc1	-3%	-14%	-8	-1%	-3%	-50*
COc1ccc(N(CC(=O)Nc2ccc(F)cc2)S(=O)(=O)c2ccccc2[N+](=O)[O-])c(OC)c1	1%	-11%	7	4%	0%	-60*
COc1cc(C2C(C#N)=C(N)Oc3cc(N)ccc32)cc(OC)c1OC (stereo not drawn)	-2%	-18%	-6	?	0.58µM*	14
CCOc1c(Br)cc(CNc2ccc(N3CCOCC3)cc2)cc1OC	-28%	?	0	-4%	-16%	-20
COc1ccc(C(=O)c2ccc3oc(-c4ccc(OC)cc4)c(C#CCCO)c3c2)cc1	-9%	4%	-24	7%	4%	22
CC(C)(C)NC(=O)CN(C(=O)C1(C)CC(=O)N=C2C=CC=CN21)C1CCCC1 (stereo not drawn)	0%	3%	-1	3%[9.24 µM]	-2%	28
CC(=O)N1CCC2(CC1)C/C(=N\NC(=S)Nc1ccccc1F)c1cc(O)ccc1O2	-37%	-5%	-8	?	?	-76*
CCC(=O)n1nc(-c2ccccc2)nc1NCc1ccccc1	8%	-12%	-15	0%	7%	-12
CCOc1ccc(N=C2Sc3nc4ccc(C)cc4cc3CN2CCOC)cc1	-21%	-14%	-9	5%	3%	-10
SMILES	HepG2 tox	TGFb SMAD3 inh	Giardia killer	HT1080-NT tox	HT1080 IDH1KD tx	IL-1B inflam inh
CCOC(=O)C1=CN(Cc2ccccc2)CCC1=O	3%	16%	-12	-3%	-3%	25
CC(C(=O)NC1CCCC1)N(C(=O)Cn1nnc(-c2ccc(F)cc2)n1)c1ccccc1F (stereo not drawn)	-11%	-10%	-2	-12%	-7%	-66*
CCOC(=O)c1nnn(-c2ccccc2)c1C	-15%	6%	25	-6%	-8%	-20
O=C(CC1C(=O)NCCN1Cc1ccc(-c2ccccc2)cc1)NCC1CC1 (stereo not drawn)	0%	-14%	15	-4%	-8%	-54*
CCCCCNC(=O)c1ccc(NS(=O)(=O)c2ccc3[nH]c(=O)[nH]c3c2)cc1	-24%	-2%	-12	-6%	-6%	i
c1ccc(C2Nc3ccccc3Oc3ccccc32)cc1 (stereo not drawn)	-29%	5%	5	-27%	-22%	8
COC(=O)c1cc2occc2n1Cc1nc(-c2ccccc2F)oc1C	26%	1%	-4	5%	9%	19
C[C@@H]1CN([C@H](C)CO)C(=O)c2cccc(NC(=O)Nc3ccc(F)cc3)c2O[C@H]1CN(C)C(=O)Nc1ccc(C(F)(F)F)cc1	-2%	?	43	?	?	-70*
Cc1ccc(Cn2c(SCc3ccc(C(=O)N4CCCCC4)cc3)nc3ccncc32)cc1	-33%	11µM*	·	·	·	·
Cc1cc(C(=O)CN2C(=O)C(=O)N(CC(C)C)C2=O)c(C)n1C1CC1	-6%	0%	-22	13%	1%	0
COc1ccc(-c2cc(C3C4C=CCCC4(C)C(=O)N3Cc3ccccc3)ccc2F)cc1 (stereo not drawn)	-8%	11µM*	7	·	·	·
O=C(/C=C/c1cc(Br)ccc1O)c1ccco1	11µM*	?	?	9.2µM*	9.2µM*	-71*
COc1ccc(C(=O)C2CCCN(Cc3c(O)cccc3OC)C2)cc1OC (stereo not drawn)	-27%	1%	6	-29%	?	-19
Cc1noc(C)c1CSc1nnc2n(-c3ccccc3)c(=O)c3ccccc3n12	8%	0%	-1	16%	-9%	28
Oc1c(C(Nc2nc3ccccc3s2)c2ccco2)ccc2cccnc12 (stereo not drawn)	-54%	?	3	-30%	?	-99*
COc1ccc2ccccc2c1CN1CCN(C(=O)c2ccco2)CC1	-8%	7%	-2	-11%	-25%	-52*
O=C(NC(Cc1ccccc1)C(=O)N1CCN(c2ccc(F)cc2)CC1)c1ccccc1 (stereo not drawn)	-7%	1%	·	3%	0%	7
O=C(O)c1cccc(NC2=C(Cl)C(=O)c3ccccc3C2=O)c1	-86%	?	7	?	16µM*	-65*
CC1(C)Cc2c(sc(NC(=O)c3ccc4c(c3)OCCO4)c2C(N)=O)C(C)(C)N1	-19%	-15%	-4	?	?	-67*
Nc1ccccc1Nc1ccccc1	20µM*	?	1	-3%	-8%	-12
O=C(Nc1ccccc1N1CCN(C(=O)c2ccccc2)CC1)c1cccc(Cl)c1	-7%	?	-26	6%	7%	0
